The values below come from PubChem BioAssay.

Activity calls are given as the source filed them.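 How the source made its calls, unless noted: active means a full or partial loss of lipid-probe fluorescence in the fish gall bladder, intestine or both, judged by eye; inactive means no fluorescence loss, or compound toxic to the fish.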

Experiment [1] can be described thus: inhibitors of TNFa-induced NFkB p65 translocation, primary screen, imaging, HUVEC, MLSMR starter and 10KST1 sets (AID 438;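 active means inhibition above 20% together with a positive visual image hit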;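 further: compound added about 3h40 before a 20 min TNFalpha stimulation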;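 on inhibition: signal is the nuclear over cytoplasmic p65 intensity ratio per well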). The following applies: HUVEC TNFa-induced p65 nuclear translocation; cell count: measured here: nuclei count (cytotoxicity indicator), at 2.08 µM; inhibition: at 2 µM, stronger effect = higher value, 0% TNFa-plus-vehicle, 100% no-TNFa wells.
Experiment [2] is described as follows: inhibitors of E-selectin induction by TNFa, primary screen, imaging, HUVEC, immunofluorescence, MLSMR starter and 10KST1 sets (AID 487;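 active means visually confirmed hit in the image check and inhibition above 20%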;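 on inhibition: signal is fraction of cell area covered by stained E-selectin grains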;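 on nuclei count: 100% = median nuclei count of all wells on the same plate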). The following applies: HUVEC TNFalpha-induced E-selectin immunofluorescence imaging, at 2 µM; inhibition: stronger effect = higher value; nuclei count: measured here: cell number, toxicity.
Experiment [3] in a line: DUSP6 inhibitors restoring Erk phosphorylation by chemical complementation, primary imaging in DUSP6-transfected HeLa (AID 609;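 active means compounds giving at least 50% inhibition in the cell-based MKP-3 phosphatase rescue imaging test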;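 on inhibition: phospho-Erk level distribution per well compared with pooled transfected vehicle control wells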). The following applies: HeLa MKP-3 transfected, phospho-Erk imaging KS statistic, at 10 µM, cells stimulated with TPA for 15 min.
Experiment [4] has as its target Dual specificity protein phosphatase 6 (Homo sapiens) (UniProt Q16828). Described as above. Conditions: HeLa MKP-3 transfected, phospho-Erk imaging KS statistic; at 10 µM; stronger effect = higher value; cells stimulated with TPA for 15 min.
Experiment [5] concerns the target Voltage-gated potassium channel subunit beta-2 (Rattus norvegicus) (UniProt P62483). Put plainly: KvBeta enzyme negative modulators, primary screen, biochemical, NADPH fluorescence (AID 622;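 active means fluorescence slope higher than the sample average by over 3 SD, cut at about -0.22 in these data, passing the limit was not always enough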;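 further: slope of raw intensity against log time taken from 70 to 1610 s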). Conditions: recombinant KvBeta, 4-cyanobenzaldehyde reduction, at 10 µM, stronger effect = higher value.
For experiment [6] the target is unchanged. Put plainly: KvBeta positive modulators, primary screen, biochemical, NADPH fluorescence (AID 623;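 active means NADPH fluorescence slope more negative than the mean of all samples by about 3 SD, 99.7% confidence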;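 further: fluorescence intensity change per second fitted from 20 to 320 s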). Conditions: Recombinant KvBeta, NADPH fluorescence decrease slope, 10 min; at 10 µM; stronger effect = lower value.
Experiment [7] deals with Muscarinic acetylcholine receptor M4 (Homo sapiens) (UniProt P08173). The experiment in a line: compounds altering M4/GIRK thallium flux, either direction, primary screen, M4 allosteric agonist project, cell-based, HEK293 M4/GIRK, BTC-AM (AID 625;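 active means fluorescence slope after compound addition differing from the mean of all tested samples at 99.7% confidence, mostly higher but some lower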;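 further: thallium influx through GIRK channels coupled to M4 in HEK293 cells with BTC-AM dye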). The following applies: at 10 µM, actives lie on both sides.
Chain of Muscarinic acetylcholine receptor M4 (Homo sapiens) (P08173 whole entry, looked up): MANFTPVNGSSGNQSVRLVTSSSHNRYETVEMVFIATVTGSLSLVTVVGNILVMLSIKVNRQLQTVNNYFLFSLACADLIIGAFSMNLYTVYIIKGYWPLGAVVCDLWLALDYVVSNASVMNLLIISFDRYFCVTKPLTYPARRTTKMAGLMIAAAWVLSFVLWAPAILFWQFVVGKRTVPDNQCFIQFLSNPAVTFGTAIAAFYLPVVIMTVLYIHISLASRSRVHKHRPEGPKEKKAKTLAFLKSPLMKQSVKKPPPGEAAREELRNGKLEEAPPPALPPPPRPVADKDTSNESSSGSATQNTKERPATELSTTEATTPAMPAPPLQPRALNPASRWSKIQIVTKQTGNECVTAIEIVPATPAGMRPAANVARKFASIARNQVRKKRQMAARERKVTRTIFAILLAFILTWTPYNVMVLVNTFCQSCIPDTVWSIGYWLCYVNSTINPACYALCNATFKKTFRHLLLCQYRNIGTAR
Experiment [8] in a line: inhibitors of larval lipid processing in zebrafish, primary screen, whole organism, PED6 fluorescence, gall bladder and intestine (AID 686).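 Further: larvae 5 to 7 days old with five fish per well; signal comes from phospholipase A2 cleavage of quenched PED6 carried via bile; overnight exposure to compound and PED6 before scoring.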 The following applies: Zebrafish larvae PED6 lipid processing, fluorescence scoring; screened at 20 µM (by protocol).
The nature of experiment [9]: inhibitors of Chlamydomonas gravitaxis, primary screen, whole organism, Chlamydomonas reinhardtii, WT vs cilia-less mutant, absorbance, 96-well (AID 463189;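 active means inhibition at or above 50% relative to wild type and mutant plate controls; inactive means inhibition below 50%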;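 further: 0% = wild type cc124 cells in DMSO and 100% = ciliumless bld1 mutant cells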). The following applies: OD600 absorbance, 2 days, at 10 µM, stronger effect = higher value.
[10] abbreviates: measured here: cell density z-score.
Setting [11] is: measured here: nuclear c-Myc green intensity z-score.
The mark [12] stands for this setting: measured here: nuclear pErk red intensity z-score, stronger effect = higher value.

Chain of Dual specificity protein phosphatase 6 (Homo sapiens) (Q16828 whole entry, looked up): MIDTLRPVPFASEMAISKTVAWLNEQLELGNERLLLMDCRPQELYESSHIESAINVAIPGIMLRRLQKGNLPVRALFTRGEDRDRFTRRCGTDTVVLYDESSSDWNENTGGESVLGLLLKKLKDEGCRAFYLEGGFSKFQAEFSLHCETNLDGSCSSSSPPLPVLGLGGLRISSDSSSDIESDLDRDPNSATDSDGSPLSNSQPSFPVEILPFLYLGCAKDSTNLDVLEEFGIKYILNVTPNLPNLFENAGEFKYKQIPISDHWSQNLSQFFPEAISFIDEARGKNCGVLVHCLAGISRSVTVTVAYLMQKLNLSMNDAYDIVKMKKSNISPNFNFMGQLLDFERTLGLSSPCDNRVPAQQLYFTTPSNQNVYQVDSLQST
Chain of Voltage-gated potassium channel subunit beta-2 (Rattus norvegicus) (P62483 whole entry, looked up): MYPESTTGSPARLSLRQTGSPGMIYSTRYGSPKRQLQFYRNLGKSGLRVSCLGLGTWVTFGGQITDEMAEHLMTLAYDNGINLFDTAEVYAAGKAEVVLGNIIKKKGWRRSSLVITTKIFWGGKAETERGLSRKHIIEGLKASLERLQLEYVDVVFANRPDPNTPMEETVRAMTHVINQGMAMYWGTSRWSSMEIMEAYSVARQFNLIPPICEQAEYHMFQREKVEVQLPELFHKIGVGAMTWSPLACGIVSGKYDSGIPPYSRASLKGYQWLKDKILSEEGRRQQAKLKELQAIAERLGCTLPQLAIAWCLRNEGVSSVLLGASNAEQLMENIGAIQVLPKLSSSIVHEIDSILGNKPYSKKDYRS

For `CC(=O)/C(C#N)=C1\NC(=O)C(Cc2ccccc2Cl)S1` (centres undefined), the cell count in experiment [1] stood at 605. For the same compound, the inhibition – broadly, the change of the read-out against control, counted positive when it falls – was -10.1% (inactive) in experiment [1], 31.2% (inactive) in experiment [2], 7.42% (inactive) in experiment [4] and 4.47% (inactive) in experiment [9]. Besides, the nuclei count in experiment [2] came out at 179%. The z-score in experiment [3] (setting [10]) is 1.48; in experiment [3] (setting [11]), -0.162; in [3] (setting [12]) it was -0.594. The fluorescence slope in [5] was -0.416 (inactive); in experiment [7] it was 0.00568 (inactive). In experiment [6], the NADPH fluorescence slope was -7e-05 (inactive). Also, in experiment [8], the result was inactive.

On to `CN(C)CCOC(=O)Cc1ccc(Cl)cc1`, for which the cell count in [1] was 622. The inhibition was -6.2% (inactive) in experiment [1], -90.8% (inactive) in experiment [2], 12.8% (inactive) in experiment [4] and 35.4% (inactive) in experiment [9]. Besides, the nuclei count in experiment [2] worked out at 83.6%. For the same compound, the z-score was 1.56 in [3] (setting [10]), -0.995 in experiment [3] (setting [11]) and -0.341 in experiment [3] (setting [12]). For the same compound, the results for the fluorescence slope in experiment [5] and in experiment [7] were -0.539 (inactive) and 0.00854 (inactive), respectively. Also, the NADPH fluorescence slope in experiment [6] is -4.8e-05 (inactive). Moreover, the compound was classed as inactive in experiment [8].

`COc1ccccc1-c1c(C)oc2c(CN3CCN(C)CC3)c(O)ccc2c1=O`: the cell count in [1] turned out to be 672. Further, the inhibition in [1] was -0.2% (inactive); in [2] it was -20.6% (inactive); in experiment [4], 14.7% (inactive); in experiment [9], -5.96% (inactive). Besides, the nuclei count in experiment [2] was 150%. For the same compound, the z-score is 0.0584 in experiment [3] (setting [10]), -0.255 in experiment [3] (setting [11]) and -0.66 in experiment [3] (setting [12]). In addition, the results for the fluorescence slope in experiment [5] and in [7] were -0.0259 (inactive) and 0.00509 (inactive), respectively. Also, the NADPH fluorescence slope in experiment [6] is 1.6e-05 (inactive). Also, in experiment [8], the compound was classed as inactive.

`CCOC(=O)N1CCN(c2ncnc3c2cnn3-c2ccc(OC)cc2)CC1`: the cell count in experiment [1] was 638. In addition, the inhibition in experiment [1] is -4.6% (inactive); in experiment [2], -140% (inactive); in experiment [4], 13.4% (inactive); in experiment [9], 0.263% (inactive). Also, the nuclei count in experiment [2] came to 149%. For the same compound, the z-score in experiment [3] (setting [10]) is 0.712; in experiment [3] (setting [11]), -0.105; in [3] (setting [12]) it was 0.21. The fluorescence slope in [5] was -0.379 (inactive); in experiment [7], 0.00565 (inactive). Further, the NADPH fluorescence slope in experiment [6] is -4.6e-05 (inactive). Besides, the compound was classed as inactive in [8].

For `COc1cccc(C2/C(=C(\O)c3ccc(OC)c(OC)c3)C(=O)C(=O)N2c2cc(C)on2)c1` (centres undefined), in experiment [1], the cell count came to 715. The inhibition is 1.5% (inactive) in [1], -63.2% (inactive) in [2], -4.7% (inactive) in [4] and -1.1% (inactive) in experiment [9]. Further, in experiment [2], the nuclei count was 178%. Also, the values for the z-score in [3] (setting [10]), in [3] (setting [11]) and in experiment [3] (setting [12]) were -0.072, -0.154 and 1.26, respectively. Moreover, the values for the fluorescence slope in experiment [5] and in experiment [7] were -0.449 (inactive) and 0.00553 (inactive), respectively. Moreover, the NADPH fluorescence slope in experiment [6] was -3e-05 (inactive). Also, the compound was called inactive in experiment [8].

In the case of `CCCCCSc1nc(C)c(CC(=O)O)c(=O)[nH]1`, in [1], the cell count was 400. The inhibition in experiment [1] was -8.8% (inactive); in [2] it was -27.1% (inactive); in experiment [4] it was 1.04% (inactive); in experiment [9] it was 34.5% (inactive). This compound also came in with a nuclei count in [2] of 114%. The results for the z-score in experiment [3] (setting [10]), in [3] (setting [11]) and in experiment [3] (setting [12]) were 0.718, -0.507 and -1.88, respectively. In addition, the fluorescence slope was -0.477 (inactive) in [5] and 0.00563 (inactive) in experiment [7]. Moreover, the NADPH fluorescence slope in experiment [6] is -5.1e-06 (inactive). The result in experiment [8] was inactive.

Turning to `Cc1c(C2CC(=O)N(c3ccccc3)C2=O)[nH]n(-c2ccccc2)c1=O` (centres undefined), the cell count in [1] came to 618. Further, the inhibition is 4.4% (inactive) in [1], -97.6% (inactive) in experiment [2], -7.86% (inactive) in [4] and 6.43% (inactive) in [9]. The compound also showed a nuclei count in experiment [2] of 143%. Besides, the z-score in experiment [3] (setting [10]) is -1.05; in experiment [3] (setting [11]), 0.971; in [3] (setting [12]), 0.084. The results for the fluorescence slope in experiment [5] and in experiment [7] were -0.488 (inactive) and 0.00493 (inactive), respectively. Moreover, the NADPH fluorescence slope in [6] was -5.3e-05 (inactive). Also, the outcome in [8] was inactive.

As to `Cc1cc(C)c(S(=O)(=O)O)c(C)n1`, the cell count in experiment [1] worked out at 533. Besides, the inhibition in experiment [1] is -13.8% (inactive); in experiment [2], 6.7% (inactive); in experiment [4] it was -5.95% (inactive); in experiment [9], -7.08% (inactive). Further, the nuclei count in experiment [2] is 203%. Moreover, the figures for the z-score in experiment [3] (setting [10]), in [3] (setting [11]) and in [3] (setting [12]) were -0.302, 0.575 and 0.985, respectively. For the same compound, the fluorescence slope is -0.393 (inactive) in [5] and 0.00523 (inactive) in [7]. Besides, the NADPH fluorescence slope in experiment [6] is -4.7e-05 (inactive). For the same compound, the compound was called inactive in experiment [8].

In the case of `CCOC(=O)CSc1nnc(C)c(=O)[nH]1`, in experiment [1], the cell count was found to be 670. Further, the inhibition in [1] is -5.5% (inactive); in [2], -201% (inactive); in [4], -16.8% (inactive); in experiment [9], -3.91% (inactive). Further, the nuclei count in experiment [2] is 163%. The z-score is -0.66 in experiment [3] (setting [10]), 0.692 in experiment [3] (setting [11]) and 1.49 in experiment [3] (setting [12]). Further, the fluorescence slope is -0.476 (inactive) in experiment [5] and 0.0066 (inactive) in experiment [7]. In addition, the NADPH fluorescence slope in experiment [6] is -4.6e-05 (inactive). For the same compound, in experiment [8], the call was inactive.

On to `CCN(CC)C(=O)CSc1nc2ccccc2c(=O)n1CC1CCCCC1`, for which the cell count in experiment [1] was determined as 355. The inhibition is -2.2% (inactive) in experiment [1], 4% (inactive) in experiment [2], 1.42% (inactive) in experiment [4] and 7.22% (inactive) in experiment [9]. In addition, the nuclei count in [2] was determined as 108%. Besides, the z-score in experiment [3] (setting [10]) was -1.94; in [3] (setting [11]) it was 0.923; in [3] (setting [12]), -0.374. Further, the figures for the fluorescence slope in experiment [5] and in [7] were -0.484 (inactive) and 0.00498 (inactive), respectively. Moreover, in [6], the NADPH fluorescence slope is 5.7e-06 (inactive). Besides, in [8], the compound was classed as inactive.

For the compound `COn1c(SC2CCCCC2)nc2ccccc2c1=O`, in experiment [1], the cell count turned out to be 587. The inhibition was -3.1% (inactive) in experiment [1], -35.7% (inactive) in experiment [2], -7.28% (inactive) in experiment [4] and 0.873% (inactive) in [9]. In experiment [2], this compound had a nuclei count of 160%. Further, the z-score in experiment [3] (setting [10]) is 0.823; in experiment [3] (setting [11]), 0.448; in experiment [3] (setting [12]), -1.08. Further, the results for the fluorescence slope in [5] and in experiment [7] were -0.48 (inactive) and 0.00976 (inactive), respectively. Further, the NADPH fluorescence slope in experiment [6] is -7.1e-05 (inactive). Moreover, the compound was classed as inactive in experiment [8].

For `CCOc1ccc(NC(=O)CSC2=C(C#N)C(c3ccc4c(c3)OCO4)CC(=O)N2)cc1` (centres undefined), the cell count in experiment [1] amounted to 639. Also, the inhibition in [1] was 0.6% (inactive); in [2], 75.3% (inactive); in [4], -6.06% (inactive); in [9] it was 14.4% (inactive). In addition, the nuclei count in experiment [2] amounted to 140%. The results for the z-score in experiment [3] (setting [10]), in experiment [3] (setting [11]) and in experiment [3] (setting [12]) were 0.00899, -0.0485 and -0.833, respectively. For the same compound, the values for the fluorescence slope in experiment [5] and in experiment [7] were -0.47 (inactive) and 0.00582 (inactive), respectively. In experiment [6], the NADPH fluorescence slope was -5.2e-05 (inactive). In addition, the outcome in experiment [8] was inactive.

In the case of `CCCC(=O)Nc1nn(CCC)c2nc3ccccc3cc12`, the cell count in [1] stood at 632. For the same compound, the inhibition was -8.1% (inactive) in experiment [1], 7.7% (inactive) in experiment [2], 2.71% (inactive) in [4] and 6.78% (inactive) in experiment [9]. This compound registered a nuclei count in experiment [2] of 142%. Besides, the z-score in [3] (setting [10]) was -0.342; in experiment [3] (setting [11]), -1.58; in experiment [3] (setting [12]), 0.919. For the same compound, the fluorescence slope is -0.481 (inactive) in experiment [5] and 0.00673 (inactive) in experiment [7]. For the same compound, the NADPH fluorescence slope in [6] was -6.7e-05 (inactive). Moreover, in experiment [8], the outcome was inactive.
